Source: PubChem (National Center for Advancing Translational Sciences (NCATS))
HepG2 viability: counter-screen for TGF-b inhibitors: cytotoxicity in HepG2 cells; HepG2 CAGA-GFP viability, ATP luminescence, 18 h; Potency, µM (series often up to 46.1 µM), inactives show at the highest dose activity change, negative = cytotoxicity, most hits filed as cytotoxic; actives 0.76% (n = 410,000); AID 588856
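CellTiter-Glo luminescence gave cytotoxicity after 18 hours at 37 degrees C. The cells were HepG2 CAGA-GFP in 1% FBS DMEM, stimulated with 500 pg/mL TGF-beta after compound addition. %Activity was normalised to no-cell wells (complete cell-killing) and DMSO (no toxicity), and curves were fitted and classified.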
TDP1 cell CPT: DT40-hTDP1 cell growth loss with CPT. chicken DT40 Tdp1-/-;hTDP1 cells + 20 nM CPT, ATP luminescence, 48 h. Potency, µM (titrated, usually from 46.2 µM), for the others: at the highest dose activity change, negative = growth inhibition, usual class: inhibitors. actives 12% (n = 420,000). AID 686979; note: % is set by controls: 0 for no effect and ±100 for the full control effect; nearly all actives have a fitted effect of over 55% in size
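Chicken DT40 Tdp1-/- cells stably complemented with human TDP1 were seeded at 400 cells/well in medium containing 20 nM camptothecin, exposed to pin-transferred compounds, and grown at 37 °C for at least 48 hr. Viability was read as ATP luminescence.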
TGFb SMAD3 inh: TGF-b pathway inhibition | HepG2 CAGA-GFP TGF-b/SMAD3 reporter, GFP fluorescence, 18 h; TGF-beta stimulated, 500 pg/mL final | Potency, µM (doses to about 46.1 µM), inactives show at the highest dose activity, negative = inhibition, most hits filed as inhibitors | actives 1.2% (n = 410,000); note: % is set by controls: 0 for no effect and ±100 for the full control effect; nearly all actives have a fitted effect of over 65% in size
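First, reporter cells (HEPG2 CAGA-GFP) rested 2 h at 37 degrees C. Next, compounds were pinned in and TGF-beta added to 500 pg/mL final. After 18 h, GFP was imaged per cell and summed per well.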
TDP1 cell noCPT: qHTS for Inhibitors of human tyrosyl-DNA phosphodiesterase 1 (TDP1): qHTS in cells in absence of CPT; DT40 Tdp1-/- hTDP1 cells, no CPT, ATP luminescence, 48 h; actives 15% (n = 420,000); Potency, µM (highest dose often 46.2 µM), without a hit: top-dose activity change, negative = growth inhibition, most hits filed as inhibitors; note: % is set by controls: 0 for no effect and ±100 for the full control effect; nearly all actives have a fitted effect of over 55% in size
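Seeded 400 DT40-hTDP1 cells/well (vehicle DMSO, no 20 nM CPT); pinned compounds; ≥48 hr at 37 °C; CellTiter-Glo luminescence as viability measure.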
HT1080 IDH1KD tx: HT-1080 IDH1 knockdown cell toxicity (counter line). Potency, µM (top dose mostly 46.1 µM), for the others: at the top dose activity, negative = toxicity, hits mostly cytotoxic. actives 2% (n = 360,000). HT-1080 IDH1 knockdown viability, ATP luminescence, 48 h;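 note: 0% = DMSO wells and -100% = cell-free medium wells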
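Cytotoxicity counter-line: IDH1KD HT-1080, 48 h, CellTiter-Glo. Curves classed by r2, magnitude and activity.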
HT1080-NT tox: kills 2HG-producing HT-1080-NT fibrosarcoma cells. AID 686970. HT-1080-NT fibrosarcoma viability, CellTiter-Glo ATP luminescence, 48 h. actives 1.6% (n = 360,000). Potency, µM (highest dose often 46.1 µM), without a hit: at the highest dose activity, negative = less viability, actives largely listed as cytotoxic;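 note: NT is the 2HG producing partner of a matched IDH1 knockdown line; 0% = DMSO-treated cells and -100% = media-only wells without cells; nearly all actives have a fitted effect of over 55% in size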
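Luminescent CellTiter-Glo readout after 48 hours of compound exposure at 37 degrees C defined viability of HT-1080-NT cells. Activity was normalized to DMSO wells and cell-free media wells; concentration-response curves were fitted and assigned curve classes.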
Starred values were filed as active, the others as inactive; u = inconclusive; x = no result given; ! = a repeat was not active. Rows were chosen to be rich in hits. Some 17% of all compounds tested hit in one or more screens of this group. Calls come from the whole dose curve; as a rule, active = well fitted curve in the direction sought with a large enough effect; inconclusive = small, poorly fitted or top-dose-only effect, or another doubt; inactive = no such curve, though single readings can be large; an effect the other way counts as inactive or inconclusive. Potency is the fitted concentration of half-maximal effect.

SMILES | HepG2 viability | TDP1 cell CPT | TGFb SMAD3 inh | TDP1 cell noCPT | HT1080 IDH1KD tx | HT1080-NT tox
CCC(=O)N1CCc2cc(S(=O)(=O)NC(CC(C)C)C(=O)Nc3cc(C)ccc3OC)ccc21 (stereo not drawn) | -1% | 18µM* | -13% | u | x | x
O=C(CN1CCN(c2ccccc2O)CC1)Nc1ccnn1C1CCCC1 | -13% | 21µM* | -9% | 21µM* | -13% | -2%
Cc1cc(-c2ccc(C)c(S(=O)(=O)Nc3ccc(C)c(N(C)C)c3)c2)on1 | -31% | u | -19% | u | x | x
CCc1cccc(NC(=O)C2CCN(C(=O)c3cnn(-c4ccccc4)c3-n3cccc3)CC2)c1 | -21% | 21µM* | u | 15µM* | x | x
COC(=O)C1=CN(CCOC23CC4CC(CC(C4)C2)C3)C=C(C(=O)OC)C1c1ccsc1 | 11% | u | u | 12µM* | u | u
CCn1c(/C=C/N(C(C)=O)c2ccccc2)[n+](CCCS(=O)(=O)[O-])c2cc(Cl)c(Cl)cc21 | -1% | 9% | 14% | 22% | 5% | 4%
O=C(OC(c1ccc(NS(=O)(=O)c2ccccc2)cc1)(C(F)(F)F)C(F)(F)F)c1ccccc1 | -69% | u | u | u | u | u
O=C(NCCNC(=O)c1ccco1)c1ccc(F)cc1 | 6% | 8% | 16% | 7% | 12% | 16%
O/N=C(/CBr)c1ccc2ccccc2c1 | 0% | 3% | 12% | -30% | x | x
CC(C)c1csc(CN2CCC(CO)(Cc3cccc(F)c3)CC2)n1 | -2% | u | 1% | 23µM* | -14% | 0%
COc1cccc(OC)c1C(=O)Nc1cc(C)nn1-c1nc2ccccc2[nH]1 | -18% | 16µM* | 0% | 9.2µM* | 0% | 6%
COc1cc(CN2CC(=O)N(c3ccc(C)c(C)c3)C2=S)cc(OC)c1OC | 7% | u | 10% | u | -9% | 2%
Cc1coc2cc3oc(=O)c(CC(=O)NCc4ccccc4)c(C)c3cc12 | -8% | 5.8µM* | -33% | 5.2µM* | x | x
Cc1csc2nc(COC(=O)c3ccccc3NC(=O)c3cccc(Br)c3)cc(=O)n12 | -4% | 18µM* | -1% | 8.2µM* | x | x
C=CCn1c(=O)c2ccccc2n2c(SC(C)C(=O)Nc3nc(-c4ccccc4)cs3)nnc12 (stereo not drawn) | -16% | 9.2µM* | 11% | 3.7µM* | -13% | -5%
C[C@@]12C(=O)Nc3cc(F)c(F)cc3C(=O)N1[C@H]1c3cc(Cl)ccc3OC[C@@H]1[C@@H]2c1ccccc1 | -17% | u | -12% | u | u | u
CCOc1ccc(S(=O)(=O)NCC(c2ccco2)S(=O)(=O)c2ccc(C)cc2)cc1 (stereo not drawn) | 2% | u | u | u | x | x
CC(=O)NC(CC(=O)N(C)C1CCCCC1)c1ccccc1 (stereo not drawn) | -123% | 2% | -3% | -4% | 14% | 8%
CCc1cccc(NC(=O)CCS(=O)(=O)c2cc3c4c(c2)CCN4C(=O)CC3)c1 | 11% | -1% | 0% | 1% | x | x
COc1ccc(/C=C(\NC(=O)c2cccs2)C(=O)NC(C)(C)C)cc1OC | -12% | 2% | -16% | -5% | 4% | 10%
NC(=O)CC(NC(=O)Cc1ccc(Br)cc1)c1ccc(N2CCC(Cc3ccccc3)CC2)c([N+](=O)[O-])c1 (stereo not drawn) | -40% | u | u | 23µM* | u | u
COc1ccccc1NC(=O)C1=C(C)Nc2nc(SCc3ccccc3F)nn2C1c1cccnc1 (stereo not drawn) | 2% | 15µM* | -2% | 10µM* | x | x
Cc1ccc(Cc2c(-c3ccc(C#N)cc3)nc3ccc(Br)cn23)cc1 | -19% | 21µM* | -1% | u | -5% | -14%
COc1ccc(-c2ccc(=O)n(CC(=O)Nc3ccc(N(C)C)cc3)n2)cc1 | -1% | 1% | -6% | 1% | x | x
NC(Cc1ccccc1)C(=O)O (stereo not drawn) | x | -2% | x | -3% | x | x
SMILES | HepG2 viability | TDP1 cell CPT | TGFb SMAD3 inh | TDP1 cell noCPT | HT1080 IDH1KD tx | HT1080-NT tox
CCOc1cc(CNCCSc2nnnn2C)ccc1OCc1ccc(Cl)cc1Cl | 11µM* | 26µM* | u | 26µM* | x | x
O=C1CCCC2=C1C1(CCCC1)N=C(Nc1nc3cc(-c4ccccc4)ccc3o1)N2 | -32% | x | u | x | x | x
O=S(=O)(Nc1ccc(-n2cccc2)cc1)c1ccc(F)cc1 | -33% | -7% | u | u | -5% | -18%
Cc1ccc(S(=O)(=O)N2CCOC2CNC(=O)C(=O)NCCCc2ccccc2)cc1 (stereo not drawn) | -24% | u | -34% | 18µM* | -15% | -18%
Cc1ccc([C@H]2C[C@H](n3cc(COC(=O)c4ccccc4)nn3)[C@@H](O)CN2CC2CCCCC2)cc1 | 1% | u | 6% | 21µM* | 10% | 9%
COc1cccc(-c2nnc(-c3ccccc3NC(=O)c3cccc(C(F)(F)F)c3)o2)c1 | -1% | -8% | 3% | -12% | x | x
O=C(NCC(c1cccs1)S(=O)(=O)c1cccs1)c1ccccc1F (stereo not drawn) | -26% | -11% | -6% | u | x | x
Cn1cc(-c2coc3c(C(=O)NCc4cccc(Cl)c4)cccc23)cn1 | -11% | u | -14% | 5.8µM* | -22% | u
CC1=[N+](C)c2c(ccc3cccnc23)C1(C)C | -11% | 0.33µM* | u | 1.8µM* | u | u
CCN(CC)C(=O)N1c2ccccc2C=Cc2ccccc21 | -18% | 9.2µM* | -3% | 10µM* | u | -19%
O=C(Nc1ccc(N2CCN(C(=O)c3cccs3)CC2)cc1)c1ccc(F)cc1 | -9% | -25% | -1% | 23µM* | 3% | 0%
COc1ccc2cc3c(N)nn(C(=O)c4ccc(F)cc4)c3nc2c1 | -21% | u | 2% | 10µM* | -1% | 0%
CCOc1ccccc1N(C)C(=O)c1cc(S(=O)(=O)NCCc2ccc(Cl)cc2)ccc1F | -22% | u | u | u | x | x
CN(CC1CCCN(CCc2cccc(C(F)(F)F)c2)C1)C(=O)c1ccco1 (stereo not drawn) | -29% | -25% | -25% | -25% | -2% | -2%
